Test results: PMC7862700, “An all-to-all approach to the identification of sequence-specific readers for epigenetic DNA modifications on cytosine”

Assays:
Experiment in all cases: DAPPL (digital affinity profiling via proximity ligation, sequencing); 10 mM Tris-HCl pH 7.5, 50 mM NaCl, 1 mM DTT, 4% glycerol, room temperature, 30 min; GST-TFs on glutathione beads, 16-mer random dsDNA library, 0.1% formaldehyde crosslink after washing; high values mean tight binding
Details in all cases: protein: recombinant; tags: N-terminal GST; dsDNA, one strand shown
FLI1 = biological target: T1, FLI1 (Homo sapiens, UniProt Q01543 1-452)
T1 sequence: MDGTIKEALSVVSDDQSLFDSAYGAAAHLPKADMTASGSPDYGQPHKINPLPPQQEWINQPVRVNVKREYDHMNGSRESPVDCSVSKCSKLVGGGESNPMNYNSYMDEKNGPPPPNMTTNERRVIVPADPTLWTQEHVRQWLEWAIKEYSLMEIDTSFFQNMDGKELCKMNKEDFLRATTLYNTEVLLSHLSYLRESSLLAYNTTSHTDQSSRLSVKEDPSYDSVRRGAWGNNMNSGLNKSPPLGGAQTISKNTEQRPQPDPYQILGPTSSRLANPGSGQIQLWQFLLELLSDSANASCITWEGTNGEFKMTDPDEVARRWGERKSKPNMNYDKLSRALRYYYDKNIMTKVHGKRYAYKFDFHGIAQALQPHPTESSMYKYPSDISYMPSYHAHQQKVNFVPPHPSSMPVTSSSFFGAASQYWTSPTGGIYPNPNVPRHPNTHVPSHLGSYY
Method in brief: (§1)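 Yeast served to express human transcription factors as GST fusions, which were then captured on glutathione beads and labelled with DNA barcodes. Pooled with a tag-only sample, they were incubated with 200 nmole of a 16-mer random double-stranded DNA library for 30 min at room temperature in Tris/NaCl/DTT/glycerol buffer, washed, crosslinked with 0.1% formaldehyde, ligated by proximity, amplified by PCR and sequenced. Dividing each hexamer's read frequency for a factor by its frequency for the tag-only sample gives the binding signal.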

ELK1 = biological target: T2, ELK1 (Homo sapiens, UniProt P19419 1-428)
T2 sequence: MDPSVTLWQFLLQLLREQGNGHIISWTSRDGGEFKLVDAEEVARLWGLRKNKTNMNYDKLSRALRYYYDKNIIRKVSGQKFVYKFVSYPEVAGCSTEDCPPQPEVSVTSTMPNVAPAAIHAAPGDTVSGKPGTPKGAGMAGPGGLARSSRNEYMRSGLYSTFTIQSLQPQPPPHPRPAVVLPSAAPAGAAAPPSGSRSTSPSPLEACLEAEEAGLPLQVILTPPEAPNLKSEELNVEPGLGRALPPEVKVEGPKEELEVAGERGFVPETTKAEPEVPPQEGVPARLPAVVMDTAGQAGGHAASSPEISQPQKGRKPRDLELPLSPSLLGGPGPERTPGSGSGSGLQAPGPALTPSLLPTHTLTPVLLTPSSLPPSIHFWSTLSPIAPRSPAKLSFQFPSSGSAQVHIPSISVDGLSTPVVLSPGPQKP
Method in brief: as §1

ELF4 = ELF4 (Homo sapiens, UniProt Q99607 1-663)
Method in brief: as §1

ELF3 = biological target: T3, ELF3 (Homo sapiens, UniProt P78545 1-371)
T3 sequence: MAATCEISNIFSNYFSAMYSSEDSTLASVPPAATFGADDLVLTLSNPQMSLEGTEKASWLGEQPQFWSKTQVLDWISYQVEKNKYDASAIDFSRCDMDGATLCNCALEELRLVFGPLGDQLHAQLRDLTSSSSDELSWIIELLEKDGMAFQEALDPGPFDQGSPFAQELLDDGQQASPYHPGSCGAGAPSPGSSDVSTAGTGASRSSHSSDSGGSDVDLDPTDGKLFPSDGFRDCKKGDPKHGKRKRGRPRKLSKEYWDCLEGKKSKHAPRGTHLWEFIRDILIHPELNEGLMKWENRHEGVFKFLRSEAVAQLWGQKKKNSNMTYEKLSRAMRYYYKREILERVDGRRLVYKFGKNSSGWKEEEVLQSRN
Method in brief: as §1

ERF = biological target: T4, ERF (Homo sapiens, UniProt P50548 1-548)
T4 sequence: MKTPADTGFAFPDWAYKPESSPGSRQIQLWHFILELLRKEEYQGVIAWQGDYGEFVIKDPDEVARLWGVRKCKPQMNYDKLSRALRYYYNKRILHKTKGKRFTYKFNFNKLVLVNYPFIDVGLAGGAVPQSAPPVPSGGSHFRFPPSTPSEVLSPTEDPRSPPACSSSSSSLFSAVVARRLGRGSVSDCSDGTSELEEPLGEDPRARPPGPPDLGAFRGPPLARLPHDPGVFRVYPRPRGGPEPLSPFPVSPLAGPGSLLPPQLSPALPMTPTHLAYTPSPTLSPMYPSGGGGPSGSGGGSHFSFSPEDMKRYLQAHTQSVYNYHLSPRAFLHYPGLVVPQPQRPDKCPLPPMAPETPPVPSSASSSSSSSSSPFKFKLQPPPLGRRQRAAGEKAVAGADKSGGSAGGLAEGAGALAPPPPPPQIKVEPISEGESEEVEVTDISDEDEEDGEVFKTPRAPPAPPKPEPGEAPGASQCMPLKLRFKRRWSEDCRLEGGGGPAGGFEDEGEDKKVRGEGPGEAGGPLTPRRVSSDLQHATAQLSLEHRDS
Method in brief: as §1

ETV7 = biological target: T5, ETV7 (Homo sapiens, UniProt Q9Y603 1-341)
T5 sequence: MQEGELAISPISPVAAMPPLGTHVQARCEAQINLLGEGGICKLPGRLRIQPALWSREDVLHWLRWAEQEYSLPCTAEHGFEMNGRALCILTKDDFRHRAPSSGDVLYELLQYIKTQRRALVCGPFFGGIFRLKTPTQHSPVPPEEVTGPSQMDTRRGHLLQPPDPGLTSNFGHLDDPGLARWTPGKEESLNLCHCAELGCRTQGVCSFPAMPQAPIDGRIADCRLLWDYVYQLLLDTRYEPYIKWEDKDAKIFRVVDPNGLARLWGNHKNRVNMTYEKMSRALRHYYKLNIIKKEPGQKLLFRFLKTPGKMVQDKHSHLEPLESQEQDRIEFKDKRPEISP
Method in brief: as §1

ETV3 = biological target: T6, ETV3 (Homo sapiens, UniProt P41162-2 1-143)
T6 sequence: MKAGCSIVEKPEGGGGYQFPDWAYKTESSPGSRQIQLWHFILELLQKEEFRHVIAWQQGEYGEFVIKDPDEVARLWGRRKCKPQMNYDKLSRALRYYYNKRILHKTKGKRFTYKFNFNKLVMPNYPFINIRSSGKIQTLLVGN
Method in brief: as §1

ETV6 = ETV6 (Homo sapiens, UniProt P41212 1-452)
Method in brief: as §1

SPIC = biological target: T7, SPIC (Homo sapiens, UniProt Q8N5J4 1-248)
T7 sequence: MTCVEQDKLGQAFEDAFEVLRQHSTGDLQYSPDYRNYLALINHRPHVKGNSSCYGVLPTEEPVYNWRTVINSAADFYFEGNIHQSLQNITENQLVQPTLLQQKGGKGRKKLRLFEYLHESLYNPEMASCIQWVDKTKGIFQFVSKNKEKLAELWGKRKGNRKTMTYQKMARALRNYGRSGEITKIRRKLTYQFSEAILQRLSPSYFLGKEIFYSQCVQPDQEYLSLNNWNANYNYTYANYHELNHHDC
Method in brief: as §1

ELF4, sequence (Q99607 whole entry): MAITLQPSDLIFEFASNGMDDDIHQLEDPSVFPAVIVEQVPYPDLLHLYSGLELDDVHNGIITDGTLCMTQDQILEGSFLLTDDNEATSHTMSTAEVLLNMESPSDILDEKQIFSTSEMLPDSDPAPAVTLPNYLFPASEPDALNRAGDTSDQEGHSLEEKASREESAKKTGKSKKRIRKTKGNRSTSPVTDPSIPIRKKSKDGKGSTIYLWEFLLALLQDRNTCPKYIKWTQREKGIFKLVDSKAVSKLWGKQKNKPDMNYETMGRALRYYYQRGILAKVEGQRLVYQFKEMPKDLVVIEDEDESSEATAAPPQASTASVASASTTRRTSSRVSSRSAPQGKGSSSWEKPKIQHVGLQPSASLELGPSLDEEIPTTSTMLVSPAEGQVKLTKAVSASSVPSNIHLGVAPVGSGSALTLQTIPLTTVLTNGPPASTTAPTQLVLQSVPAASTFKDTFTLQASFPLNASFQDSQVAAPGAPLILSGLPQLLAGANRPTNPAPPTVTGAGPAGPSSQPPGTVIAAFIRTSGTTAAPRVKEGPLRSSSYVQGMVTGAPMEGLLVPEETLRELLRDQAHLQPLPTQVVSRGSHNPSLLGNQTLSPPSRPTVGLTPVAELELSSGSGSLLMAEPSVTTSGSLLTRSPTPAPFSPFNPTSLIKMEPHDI
ETV6, sequence (P41212 whole entry): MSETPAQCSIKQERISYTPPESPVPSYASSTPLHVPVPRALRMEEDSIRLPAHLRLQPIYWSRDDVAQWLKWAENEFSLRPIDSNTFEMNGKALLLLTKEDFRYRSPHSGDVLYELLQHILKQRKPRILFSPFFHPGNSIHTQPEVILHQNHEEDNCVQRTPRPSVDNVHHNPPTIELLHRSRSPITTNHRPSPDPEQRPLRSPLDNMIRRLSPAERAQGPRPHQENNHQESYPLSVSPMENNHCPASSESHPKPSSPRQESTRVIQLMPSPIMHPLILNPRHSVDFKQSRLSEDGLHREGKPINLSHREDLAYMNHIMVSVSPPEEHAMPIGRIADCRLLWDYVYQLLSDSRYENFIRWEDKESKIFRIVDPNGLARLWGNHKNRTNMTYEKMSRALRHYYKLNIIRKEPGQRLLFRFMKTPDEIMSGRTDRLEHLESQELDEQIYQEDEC

Sequence | binding signal (FLI1) | binding signal (ELK1) | binding signal (ELF4) | binding signal (ELF3) | binding signal (ERF) | binding signal (ETV7) | binding signal (ETV3) | binding signal (ETV6) | binding signal (SPIC)
AGAAAC | 1.04 fold enrichment (6-mer frequency, TF over GST control) | 1.02 fold enrichment (6-mer frequency, TF over GST control) | 1.01 fold enrichment (6-mer frequency, TF over GST control) | 1.02 fold enrichment (6-mer frequency, TF over GST control) | 1.05 fold enrichment (6-mer frequency, TF over GST control) | 1.16 fold enrichment (6-mer frequency, TF over GST control) | 1.01 fold enrichment (6-mer frequency, TF over GST control) | 1.03 fold enrichment (6-mer frequency, TF over GST control) | 
ATTCGG | 1.01 fold enrichment (6-mer frequency, TF over GST control) |  |  |  |  |  | 1.02 fold enrichment (6-mer frequency, TF over GST control) |  | 1.04 fold enrichment (6-mer frequency, TF over GST control)
